Records with an inconclusive call do not appear. Where a call stands in place of a potency, no number is given. Calls of active or inactive are those of the source. Calls come from the whole dose curve; as a rule, active = well fitted inhibition curve with a large enough effect; inconclusive = small, poorly fitted or top-dose-only effect; inactive = flat fitted curve, though single readings scatter.
target: Calcium and integrin-binding protein 1 (Homo sapiens) (UniProt Q99828); test: Primary qHTS for Identification of Calcium Integrin Binding Protein 1 (CIB1) Competitor (AID 1508620); conditions: CIB1-GST / FITC-alphaIIb peptide fluorescence polarization; series mostly up to 57.7 µM; note: top concentration of the series differs between compounds
Sequence (Q99828 whole entry, looked up): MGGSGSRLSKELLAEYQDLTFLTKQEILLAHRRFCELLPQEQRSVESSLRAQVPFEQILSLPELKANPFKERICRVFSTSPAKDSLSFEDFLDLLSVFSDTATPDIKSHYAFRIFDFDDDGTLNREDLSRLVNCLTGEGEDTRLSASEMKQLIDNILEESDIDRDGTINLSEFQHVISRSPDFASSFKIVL
Summary of the method: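 Fluorescence polarization competition: GST-tagged CIB1 (1 uM final) preincubated with compound 15 min at room temperature, then FITC-labelled alphaIIb peptide (100 nM final) added. After 15 min at room temperature, polarization read at Ex 480/Em 540.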

Q: For `O=C(O)Cc1cccc(OCCCN(Cc2cccc(C(F)(F)F)c2Cl)CC(c2ccccc2)c2ccccc2)c1`, which Potency is on record?
A: The Potency was “inactive”.

Q: With `O=C(c1ccc(C(=O)N2CCC(N3CCCC3)CC2)c(Nc2ccccc2)c1)N1CCC(N2CCCC2)CC1` as the molecule, how does the Potency read?
A: The Potency was “inactive”.

Q: With `CN(C)c1nc(Cc2ccc(NC(=O)c3ccc(C(F)(F)F)cc3)cc2)nc(N(C)C)c1CC(=O)O` as the molecule, how does the Potency read?
A: Its Potency is “inactive”.

Q: Which Potency does the source give for `CC1(C)[C@H]2CC[C@]3(C)[C@@H](C(=O)C=C4[C@@H]5C[C@@](C)(C(=O)O)CC[C@]5(C)CC[C@]43C)[C@@]2(C)CC[C@@H]1O` here?
A: The Potency was “inactive”.

Q: For `CCCCCOC(=O)Nc1nc(=O)n([C@@H]2O[C@H](C)[C@@H](O)C2O)cc1F` (some centres undefined), which Potency is on record?
A: Its Potency is “inactive”.

Q: How did the Potency turn out when `CCN1C[C@H](C)n2c(c(O)c3c(=O)n(Cc4ccc(F)c(Cl)c4)nc(C(=O)NC)c32)C1=O` was run?
A: The Potency was “inactive”.

Q: `NCc1c[nH]c(=S)n1[C@H]1CCc2c(F)cc(F)cc2C1` was tested. Which Potency did it give?
A: The Potency was “inactive”.

Q: How did the Potency turn out when `CN(CC=CC#CC(C)(C)C)Cc1cccc2ccccc12` was run?
A: Its Potency is “inactive”.

Q: How did the Potency turn out when `CNc1nc(Nc2ccc(C(=O)N3CCOCC3)cc2OC)ncc1Cl` was run?
A: The Potency was “inactive”.

Q: `O=C(c1ccc(F)c(F)c1Nc1ccc(I)cc1F)N1CC(O)([C@H]2CCCCN2)C1` was tested. Which Potency did it give?
A: The Potency was “inactive”.

Q: For `COc1cc(Nc2nc3ccccc3nc2NS(=O)(=O)c2ccc(NC(=O)c3ccc(C)c(OC)c3)cc2)cc(OC)c1`, which Potency is on record?
A: The Potency was “inactive”.

Q: `CN(C)CCOc1ccc(C(=C(CCCl)c2ccccc2)c2ccccc2)cc1` was tested. Which Potency did it give?
A: Its Potency is “inactive”.

Q: Which Potency does the source give for `COc1cc(Cl)cn2c(-c3cccc(NC4CNC4)n3)cnc12` here?
A: Its Potency is “inactive”.

Q: For `CN1N=C(N)c2cn([C@@H]3O[C@H](COP(=O)(O)O)[C@@H](O)[C@@H]3O)c3ncnc1c23`, which Potency is on record?
A: Its Potency is “inactive”.
